The results in this text go back to publication PMC7862700, “An all-to-all approach to the identification of sequence-specific readers for epigenetic DNA modifications on cytosine”.

What all share (test): DAPPL (digital affinity profiling via proximity ligation, sequencing); 10 mM Tris-HCl pH 7.5, 50 mM NaCl, 1 mM DTT, 4% glycerol, room temperature, 30 min; GST-TFs on glutathione beads, 16-mer random dsDNA library, 0.1% formaldehyde crosslink after washing; high values mean tight binding
Holding throughout (conditions): protein: recombinant; tags: N-terminal GST; dsDNA, one strand shown

One test deals with T1, FLI1 (Homo sapiens, UniProt Q01543 1-452).
T1 sequence: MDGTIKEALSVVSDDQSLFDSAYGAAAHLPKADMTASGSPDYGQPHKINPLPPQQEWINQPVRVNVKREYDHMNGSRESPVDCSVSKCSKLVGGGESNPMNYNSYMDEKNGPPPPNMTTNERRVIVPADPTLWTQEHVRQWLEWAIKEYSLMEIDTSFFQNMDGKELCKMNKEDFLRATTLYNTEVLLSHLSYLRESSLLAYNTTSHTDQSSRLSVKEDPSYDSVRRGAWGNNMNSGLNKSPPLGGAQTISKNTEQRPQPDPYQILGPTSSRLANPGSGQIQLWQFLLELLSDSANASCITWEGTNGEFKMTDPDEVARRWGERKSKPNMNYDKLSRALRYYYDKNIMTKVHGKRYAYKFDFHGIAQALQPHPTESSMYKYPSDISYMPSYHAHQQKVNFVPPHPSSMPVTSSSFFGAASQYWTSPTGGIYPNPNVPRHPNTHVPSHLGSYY
A digest of the protocol: (§1)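 After expression in yeast as GST fusions, human transcription factors were bound to glutathione beads, DNA-barcoded and mixed with a tag-only sample. The pools were incubated with 200 nmole of a 16-mer random double-stranded DNA library in Tris/NaCl/DTT/glycerol buffer (30 min, room temperature), washed and crosslinked with 0.1% formaldehyde. Proximity ligation with BsaI/T4 ligase ran for 1 h at 37 °C, before PCR amplification and sequencing on an Illumina NextSeq500. Binding signal is a hexamer's read frequency for a factor divided by its frequency for the tag-only sample.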

The next test concerns the target T2, ELK1 (Homo sapiens, UniProt P19419 1-428).
T2 sequence: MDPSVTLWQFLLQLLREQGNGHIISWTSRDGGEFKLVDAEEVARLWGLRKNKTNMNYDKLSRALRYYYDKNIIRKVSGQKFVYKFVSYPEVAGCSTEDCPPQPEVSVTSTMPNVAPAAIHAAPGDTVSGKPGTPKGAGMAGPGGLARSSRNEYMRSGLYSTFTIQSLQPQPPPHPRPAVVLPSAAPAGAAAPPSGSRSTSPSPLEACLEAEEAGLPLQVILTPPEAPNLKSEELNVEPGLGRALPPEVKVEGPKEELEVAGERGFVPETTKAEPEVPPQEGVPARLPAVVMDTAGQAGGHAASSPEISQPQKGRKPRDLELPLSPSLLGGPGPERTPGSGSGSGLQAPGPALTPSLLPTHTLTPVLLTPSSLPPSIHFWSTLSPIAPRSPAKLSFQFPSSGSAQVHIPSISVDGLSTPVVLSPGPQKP
In short, it runs like this: as §1

The target in the next test is T3, GABPA (Homo sapiens, UniProt Q06546 1-454).
T3 sequence: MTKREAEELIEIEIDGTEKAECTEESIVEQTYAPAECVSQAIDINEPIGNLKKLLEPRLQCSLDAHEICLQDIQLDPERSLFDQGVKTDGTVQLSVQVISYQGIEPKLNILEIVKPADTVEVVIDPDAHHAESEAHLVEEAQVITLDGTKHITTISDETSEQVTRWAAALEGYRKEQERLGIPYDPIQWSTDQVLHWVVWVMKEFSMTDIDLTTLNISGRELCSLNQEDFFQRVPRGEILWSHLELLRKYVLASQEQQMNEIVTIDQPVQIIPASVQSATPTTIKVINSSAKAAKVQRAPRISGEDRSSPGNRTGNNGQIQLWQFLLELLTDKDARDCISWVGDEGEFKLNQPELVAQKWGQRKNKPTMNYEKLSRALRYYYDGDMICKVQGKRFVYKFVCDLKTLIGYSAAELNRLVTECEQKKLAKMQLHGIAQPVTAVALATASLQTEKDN
A digest of the protocol:
as §1

In a further test the target is T4, ERG (Homo sapiens, UniProt P11308 1-479).
T4 sequence: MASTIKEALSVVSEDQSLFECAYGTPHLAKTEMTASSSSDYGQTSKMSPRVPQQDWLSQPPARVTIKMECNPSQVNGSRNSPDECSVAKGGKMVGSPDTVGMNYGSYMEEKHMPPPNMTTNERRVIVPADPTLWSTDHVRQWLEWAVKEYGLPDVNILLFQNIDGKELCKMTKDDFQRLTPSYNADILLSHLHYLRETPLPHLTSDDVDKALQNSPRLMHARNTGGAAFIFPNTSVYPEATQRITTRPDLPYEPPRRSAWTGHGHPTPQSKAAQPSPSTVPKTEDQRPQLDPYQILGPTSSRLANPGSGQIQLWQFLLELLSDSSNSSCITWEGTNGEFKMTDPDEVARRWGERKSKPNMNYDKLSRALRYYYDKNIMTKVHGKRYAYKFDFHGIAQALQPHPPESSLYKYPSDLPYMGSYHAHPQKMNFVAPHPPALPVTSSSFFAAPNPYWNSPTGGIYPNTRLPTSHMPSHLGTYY
A digest of the protocol: as §1

The target of another test is ELF1 (Homo sapiens, UniProt P32519 1-619). A digest of the protocol: as §1
The next test has as its target T5, EHF (Homo sapiens, UniProt Q9NZC4 1-300).
T5 sequence: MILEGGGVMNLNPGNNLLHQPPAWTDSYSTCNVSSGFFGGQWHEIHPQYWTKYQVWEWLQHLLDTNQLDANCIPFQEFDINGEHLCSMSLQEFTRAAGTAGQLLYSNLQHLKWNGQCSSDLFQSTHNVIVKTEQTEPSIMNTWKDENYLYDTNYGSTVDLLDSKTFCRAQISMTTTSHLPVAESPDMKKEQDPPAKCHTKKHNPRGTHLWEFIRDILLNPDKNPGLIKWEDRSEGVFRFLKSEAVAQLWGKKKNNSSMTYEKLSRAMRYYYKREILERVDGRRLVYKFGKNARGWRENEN
In short, it runs like this:
as §1

The next test deals with SPI1 (Homo sapiens, UniProt P17947 1-270). A digest of the protocol: as §1
In the next test the target is SPIB (Homo sapiens, UniProt Q01892 1-262). A digest of the protocol:
as §1

A further test deals with T6, ELK3 (Homo sapiens, UniProt P41970 1-407).
T6 sequence: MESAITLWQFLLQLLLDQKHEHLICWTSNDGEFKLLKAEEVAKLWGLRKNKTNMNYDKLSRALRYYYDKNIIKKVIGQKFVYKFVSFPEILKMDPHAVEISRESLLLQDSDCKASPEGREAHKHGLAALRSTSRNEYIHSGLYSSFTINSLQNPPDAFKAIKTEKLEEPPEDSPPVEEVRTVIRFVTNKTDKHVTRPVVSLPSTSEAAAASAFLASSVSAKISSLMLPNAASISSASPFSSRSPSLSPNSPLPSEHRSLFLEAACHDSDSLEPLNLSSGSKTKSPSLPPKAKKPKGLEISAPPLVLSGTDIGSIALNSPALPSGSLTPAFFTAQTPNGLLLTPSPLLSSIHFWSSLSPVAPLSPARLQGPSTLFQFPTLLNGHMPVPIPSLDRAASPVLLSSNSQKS
In short, it runs like this: as §1

SPIB, sequence (Q01892 whole entry): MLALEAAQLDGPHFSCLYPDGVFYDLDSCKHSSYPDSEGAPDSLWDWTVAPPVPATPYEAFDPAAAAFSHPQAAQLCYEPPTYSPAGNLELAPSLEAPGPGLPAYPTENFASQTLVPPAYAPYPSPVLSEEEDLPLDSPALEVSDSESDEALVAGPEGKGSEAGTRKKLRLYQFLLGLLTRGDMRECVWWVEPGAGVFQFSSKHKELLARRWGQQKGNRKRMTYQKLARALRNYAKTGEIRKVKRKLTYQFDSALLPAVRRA
ELF1, sequence (P32519 whole entry): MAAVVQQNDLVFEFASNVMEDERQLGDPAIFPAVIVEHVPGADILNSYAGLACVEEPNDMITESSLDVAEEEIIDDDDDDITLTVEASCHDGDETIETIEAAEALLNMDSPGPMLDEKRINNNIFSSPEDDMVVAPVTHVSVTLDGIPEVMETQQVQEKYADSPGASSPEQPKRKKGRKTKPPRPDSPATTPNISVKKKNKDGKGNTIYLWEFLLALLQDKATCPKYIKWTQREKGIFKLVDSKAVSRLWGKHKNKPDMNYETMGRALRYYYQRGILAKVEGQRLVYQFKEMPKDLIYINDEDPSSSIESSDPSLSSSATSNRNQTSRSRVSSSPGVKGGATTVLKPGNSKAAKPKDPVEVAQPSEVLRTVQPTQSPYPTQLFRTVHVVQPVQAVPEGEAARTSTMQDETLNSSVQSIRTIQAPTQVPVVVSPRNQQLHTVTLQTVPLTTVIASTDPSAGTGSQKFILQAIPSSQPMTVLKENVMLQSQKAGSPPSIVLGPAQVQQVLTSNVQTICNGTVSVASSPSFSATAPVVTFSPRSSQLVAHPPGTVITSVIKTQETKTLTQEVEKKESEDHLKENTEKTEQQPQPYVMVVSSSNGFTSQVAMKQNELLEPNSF

Regarding CATTCT, the binding signal in the test with FLI1 was 1.37 fold enrichment (6-mer frequency, TF over GST control); with ELK1, 1.33 fold enrichment (6-mer frequency, TF over GST control); in the test with GABPA it was 1.25 fold enrichment (6-mer frequency, TF over GST control); in the test with ERG, 1.27 fold enrichment (6-mer frequency, TF over GST control); with ELF1, 1.4 fold enrichment (6-mer frequency, TF over GST control); with EHF, 1.35 fold enrichment (6-mer frequency, TF over GST control). The binding signal was 1.26 fold enrichment (6-mer frequency, TF over GST control) with SPI1; 1.22 fold enrichment (6-mer frequency, TF over GST control) with SPIB; 1.28 fold enrichment (6-mer frequency, TF over GST control) with ELK3.

As to TTACAT, the binding signal was 1.3 fold enrichment (6-mer frequency, TF over GST control) with FLI1; 1.27 fold enrichment (6-mer frequency, TF over GST control) with ELK1; 1.38 fold enrichment (6-mer frequency, TF over GST control) with GABPA; 1.31 fold enrichment (6-mer frequency, TF over GST control) with ERG; 1.31 fold enrichment (6-mer frequency, TF over GST control) with ELF1; 1.43 fold enrichment (6-mer frequency, TF over GST control) with EHF. In addition, the binding signal is 1.3 fold enrichment (6-mer frequency, TF over GST control) in the test with SPI1; 1.3 fold enrichment (6-mer frequency, TF over GST control) with SPIB; 1.36 fold enrichment (6-mer frequency, TF over GST control) with ELK3.

For ATCGAC, the binding signal in the test with FLI1 was 1.13 fold enrichment (6-mer frequency, TF over GST control); with ELK1, 1.11 fold enrichment (6-mer frequency, TF over GST control); with GABPA, 1.17 fold enrichment (6-mer frequency, TF over GST control); with ERG, 1.1 fold enrichment (6-mer frequency, TF over GST control); with ELF1, 1.24 fold enrichment (6-mer frequency, TF over GST control); in the test with EHF, 1.12 fold enrichment (6-mer frequency, TF over GST control). Further, the binding signal with SPI1 is 1.15 fold enrichment (6-mer frequency, TF over GST control); in the test with SPIB it was 1.11 fold enrichment (6-mer frequency, TF over GST control); with ELK3, 1.27 fold enrichment (6-mer frequency, TF over GST control).

On to TGAATA, for which the binding signal in the test with FLI1 is 1.05 fold enrichment (6-mer frequency, TF over GST control); with ELK1, 1.11 fold enrichment (6-mer frequency, TF over GST control); with GABPA, 1.2 fold enrichment (6-mer frequency, TF over GST control); in the test with ERG it was 1.08 fold enrichment (6-mer frequency, TF over GST control); with ELF1 it was 1.1 fold enrichment (6-mer frequency, TF over GST control); in the test with EHF it was 1.12 fold enrichment (6-mer frequency, TF over GST control). For the same sequence, the binding signal with SPI1 is 1.08 fold enrichment (6-mer frequency, TF over GST control); with SPIB it was 1.05 fold enrichment (6-mer frequency, TF over GST control); with ELK3, 1.06 fold enrichment (6-mer frequency, TF over GST control).

Regarding TTGAAA, the binding signal with FLI1 was 1.22 fold enrichment (6-mer frequency, TF over GST control); in the test with ELK1, 1.25 fold enrichment (6-mer frequency, TF over GST control); in the test with GABPA, 1.11 fold enrichment (6-mer frequency, TF over GST control); with ERG, 1.09 fold enrichment (6-mer frequency, TF over GST control); with ELF1 it was 1.23 fold enrichment (6-mer frequency, TF over GST control); with EHF, 1.23 fold enrichment (6-mer frequency, TF over GST control). The binding signal is 1.18 fold enrichment (6-mer frequency, TF over GST control) in the test with SPI1; 1.1 fold enrichment (6-mer frequency, TF over GST control) with SPIB; 1.09 fold enrichment (6-mer frequency, TF over GST control) in the test with ELK3.

Take TCCTTT: the binding signal with FLI1 was 1.64 fold enrichment (6-mer frequency, TF over GST control); with ELK1 it was 1.75 fold enrichment (6-mer frequency, TF over GST control); with GABPA, 1.72 fold enrichment (6-mer frequency, TF over GST control); in the test with ERG, 1.79 fold enrichment (6-mer frequency, TF over GST control); with ELF1, 1.81 fold enrichment (6-mer frequency, TF over GST control); in the test with EHF, 1.73 fold enrichment (6-mer frequency, TF over GST control). The binding signal in the test with SPI1 was 1.83 fold enrichment (6-mer frequency, TF over GST control); with SPIB it was 1.67 fold enrichment (6-mer frequency, TF over GST control); in the test with ELK3 it was 1.81 fold enrichment (6-mer frequency, TF over GST control).

ATATAC: the binding signal with FLI1 is 1.13 fold enrichment (6-mer frequency, TF over GST control); with ELK1, 1.24 fold enrichment (6-mer frequency, TF over GST control); in the test with GABPA it was 1.2 fold enrichment (6-mer frequency, TF over GST control); in the test with ERG, 1.18 fold enrichment (6-mer frequency, TF over GST control); with ELF1, 1.14 fold enrichment (6-mer frequency, TF over GST control); in the test with EHF, 1.22 fold enrichment (6-mer frequency, TF over GST control). Also, the binding signal with SPI1 is 1.19 fold enrichment (6-mer frequency, TF over GST control); with SPIB it was 1.21 fold enrichment (6-mer frequency, TF over GST control); with ELK3, 1.27 fold enrichment (6-mer frequency, TF over GST control).
